Source: PubChem (National Center for Advancing Translational Sciences (NCATS))
Compounds with a hit are over-represented: about 17% of the library has one in this group of screens.
DT40 TDP1 no CPT: qHTS for Inhibitors of human tyrosyl-DNA phosphodiesterase 1 (TDP1): qHTS in cells in absence of CPT. DT40 Tdp1-/- hTDP1 cells, no CPT, ATP luminescence, 48 h. Potency, µM (series often up to 46.2 µM), for inactives: top-dose activity change, negative = growth inhibition, most hits filed as inhibitors. 420,000 tested, 15% active. AID 686978, 2013; further: on the % scale 0 is the no-effect control and ±100 the full control effect; nearly all actives have a fitted effect of over 55% in size
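Growth kinetics read by CellTiter-Glo luminescence after ≥48 hr at 37 °C. Cells: DT40 Tdp1-/- stably carrying human TDP1, 400 per well, compound exposure in the absence of CPT (DMSO vehicle).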
HepG2 tox: qHTS for Inhibitors of TGF-b: Cytotox Counterscreen; HepG2 CAGA-GFP viability, ATP luminescence, 18 h; Potency, µM (doses to about 46.1 µM), without a hit: at the highest dose activity change, negative = cytotoxicity, most hits filed as cytotoxic; 410,000 tested, 0.76% active; AID 588856, 2011
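CellTiter-Glo luminescence gave cytotoxicity after 18 hours at 37 degrees C. The cells were HepG2 CAGA-GFP in 1% FBS DMEM, stimulated with 500 pg/mL TGF-beta after compound addition. %Activity was normalised to no-cell wells (complete cell-killing) and DMSO (no toxicity), and curves were fitted and classified.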
S2 tox: Viability Counterscreen for Primary qHTS for Inhibitors of ATXN expression; S2 cells (HEK-293 line with an ATXN2-luciferase reporter) viability, CellTiter-Fluor protease fluorescence, 24 h; Potency, µM (top dose mostly 56.7 µM), most hits filed as cytotoxic; 400,000 tested, 0.49% active; further: nearly all actives have a fitted effect of over 40% in size
TDP1 cell CPT: qHTS for Inhibitors of human tyrosyl-DNA phosphodiesterase 1 (TDP1): qHTS in cells in presence of CPT; Potency, µM (top dose mostly 46.2 µM), without a hit: at the highest dose activity change, negative = growth inhibition, most hits filed as inhibitors; chicken DT40 Tdp1-/-;hTDP1 cells + 20 nM CPT, ATP luminescence, 48 h; AID 686979, 2013; 420,000 tested, 12% active; further: on the % scale 0 is the no-effect control and ±100 the full control effect; nearly all actives have a fitted effect of over 55% in size
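Chicken DT40 Tdp1-/- cells stably complemented with human TDP1 were seeded at 400 cells/well in medium containing 20 nM camptothecin, exposed to pin-transferred compounds, and grown at 37 °C for at least 48 hr. Viability was read as ATP luminescence.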
TGFb SMAD3 inh: qHTS for Inhibitors of TGF-b; HepG2 CAGA-GFP TGF-b/SMAD3 reporter, GFP fluorescence, 18 h; TGF-beta stimulated, 500 pg/mL final; Potency, µM (top dose mostly 46.1 µM), inactives show at the highest dose activity, negative = inhibition, most hits filed as inhibitors; 410,000 tested, 1.2% active; further: on the % scale 0 is the no-effect control and ±100 the full control effect; nearly all actives have a fitted effect of over 65% in size
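HEPG2 CAGA-GFP, 1000 cells/well; 2 h settle, 37 C; cpd via pin tool; TGF-b 500 pg/mL final; 18 h, 37 C; GFP imaging ex488/em500-530; %Activity normalised to -TGF-b and +DMSO controls; CRC fit, curve class.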
ATXN2 expr inh: Primary qHTS for Inhibitors of ATXN expression | HEK-293 ATXN2-luciferase reporter, luminescence, 24 h | Potency, µM (top dose mostly 57 µM), inactives show at the highest dose activity change, negative = inhibition, most hits filed as inhibitors | 360,000 tested, 0.72% active | AID 1745845, 2022; further: on the % scale 0 is the no-effect control and ±100 the full control effect; nearly all actives have a fitted effect of over 55% in size
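qHTS (up to 57 uM final) was run with 24 h compound exposure of reporter cells at 37 °C. Each well was multiplexed: SteadyGlo luminescence measured ATXN2-luciferase expression after a fluorogenic Gly-Phe-AFC viability readout (25 uM final).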
* = called active by the depositor; i = inactive; ? = inconclusive; · = no result shown; [ ] = another dose, or the depositor's remark. The call rests on the fitted dose curve; in most records, active means well fitted curve in the direction sought with a large enough effect; inconclusive means small, poorly fitted or top-dose-only effect, or another doubt; inactive means no such curve, though single readings can be large; an effect the other way counts as inactive or inconclusive. Potency means the concentration at half of the fitted maximal effect.

SMILES	DT40 TDP1 no CPT	HepG2 tox	S2 tox	TDP1 cell CPT	TGFb SMAD3 inh	ATXN2 expr inh
Cn1cc(S(=O)(=O)Cc2ccc(F)cc2)c2ccccc21	-3%	-14%	i	6%	-12%	9%
NS(=O)(=O)c1ccc(CNS(=O)(=O)c2cccc3nonc23)cc1	-3%	6.3µM*	i	3%	0%	11%
Cc1cccc(NC(=O)CSc2nc3ccc(NC(=O)c4cccs4)cc3s2)c1	8.2µM*	-14%	?	13µM*	?	-3%
CCc1ccc(NC(=O)CSc2nc(-c3ccccc3Cl)nc3c2Cc2c(CO)cnc(C)c2O3)cc1	1%	3%	i	?	-7%	2%
COc1cccc(C(=O)NC(C)c2ccc(-c3ccccc3)cc2)c1OC (configuration not stated)	?	-14%	i	?	-18%	-11%
CCOC(=O)c1cc(OCC)c2c(ccc3cc(OC)ccc32)n1	5.8µM*	-7%	i	?	0%	·
C[C@@H](C(=O)NCC1CC1)[C@H]1C[C@]1(C)[C@H](NC(=O)OCc1ccccc1)c1ccccc1	?	-14%	?	26µM*	?	-19%
Cc1sc2ccccc2[n+]1CCC[n+]1c(C)sc2ccccc21	1.8µM*	-38%	·	2µM*	11µM*	·
COc1ccc(CCNc2ccc(C(CC(N)=O)NC(=O)Cc3ccc(Br)cc3)cc2[N+](=O)[O-])cc1 (configuration not stated)	-29%	4%	i	?	-3%	-3%
CC1=C(CC(=O)c2ccc(Cl)cc2)C(=O)c2ccccc2C1=O	16µM*	13µM*	i	23µM*	13µM*	66%
CC(=O)c1ccc(NC(=O)CSc2nc(C3CCCC3)nc3c2c(=O)n(C)c(=O)n3C)cc1	5.2µM*	0%	?	5.2µM*	-2%	-2%
Cc1ccc(-n2nc3c(n2)/C(=N/O)CC/C3=N\O)cc1	16µM*	-59%	i	?	-25%	27%
CC12CCC(=O)C=C1CCC1C2C(O)CC2(C)C1CCC2(O)C(=O)COC(=O)COCC(=O)O (configuration not stated)	-12%	1%	i	12%	9%	7%
Cc1ccc2nc(NCc3ccco3)c(C=NCc3ccco3)c(=O)n2c1	8%	-1%	i	11%	-12%	8%
NC(=O)CC(NC(=O)Cc1cccc2ccccc12)c1ccc(NC2CC3CCC2C3)c([N+](=O)[O-])c1 (configuration not stated)	-1%	3.5µM*	?	3%	?	?
COC(=O)C1=CN(c2ccc(N3CCOCC3)cc2)C(N)=C(C#N)C1c1cccc(F)c1 (configuration not stated)	8.2µM*	·	·	?	·	·
CCCn1c2ccc(C)cc2c2nnc(SCCN3CCOCC3)nc21	16µM*	-11%	i	?	21%	-21%
COCCN1C(=O)N(c2cccc(OC)c2)C(=O)C1CC(=O)Nc1ccccc1 (configuration not stated)	-8%	-5%	i	9%	1%	2%
COc1ccc(C(=O)NC(=S)NNC(=O)c2ccco2)cc1	21µM*	-13%	i	18µM*	3%	-25%
Cc1cn2c(=O)cc(COC(=O)c3ccc(NC(=O)c4ccc(F)cc4)cc3)nc2s1	?	-19%	·	?	-28%	·
CCC(Oc1nc2ccccc2nc1-c1ccccc1NC(C)=O)C(=O)c1ccccc1 (configuration not stated)	?	-43%	i	?	-15%	-14%
Cc1cc(N2CCOCC2)ccc1/C=C1/SC(=O)NC1=O	?	-16%	·	-24%	-8%	11%[11.3 µM]
CCOC(=O)CC(NC(=O)CCc1c(C)nc2nc(C)nn2c1C)c1ccc(OC(C)C)cc1 (configuration not stated)	-1%	3%	i	-10%	2%	2%
Cn1ccc2c(OCC(=O)NCc3ccccc3Cl)cccc2c1=O	18µM*	-16%	?	?	13%	8%
CCOC(=O)c1cn[nH]c1NC(=S)Nc1ccc(Cl)cc1	?	-20%	i	-12%	-27%	177%
SMILES	DT40 TDP1 no CPT	HepG2 tox	S2 tox	TDP1 cell CPT	TGFb SMAD3 inh	ATXN2 expr inh
CCOc1cc(/C=C2\C(=O)ON=C2c2ccccc2)cc(Br)c1O	?	4%	?	?	-19%	?
Cc1ccc(NC(=O)CN2c3cccc4cccc(c34)S2(=O)=O)cc1S(=O)(=O)N1CCOCC1	18µM*	-11%	i	?	?	-13%
CC1CC(C)CN(S(=O)(=O)c2ccc(C(=O)N(C)Cc3ccccc3)cc2)C1 (configuration not stated)	21µM*	-18%	?	?	?	·
COc1ccc(N=C2C(=O)N3CCCc4cccc2c43)cc1	?	9%	i	?	4%	6%
OCCN1C[C@H](O)[C@@H](O)[C@H](O)[C@@H]1CO	·	·	·	·	·	12%
CN(CC(=O)Nc1ccccc1Sc1ccccc1)Cc1nc2ccccc2c(=O)[nH]1	18µM*	0%	i	?	?	2%
COc1ccc(Br)cc1/C=C/C(=O)NC(=S)Nc1ccc(CN2CCOCC2)cc1	16µM*	-16%	?	16µM*	-14%	·
Cc1ccc(-c2nc3cc(C)c(Br)c(C)n3c2CC(C)(C)C)cc1	16µM*	-56%	i	9.2µM*	-4%	21%
Cc1ccc(C(=O)Nc2cc([N+](=O)[O-])ccc2F)s1	-3%	17%	?	-3%	?	6%
c1ccc(CSc2ccc3nnc(-c4cccnc4)n3n2)cc1	?	-25%	i	?	10%	7%
CC(C)C(=O)N1CCN(c2ccc(NC(=O)c3ccc4c(c3)OCCO4)cc2Cl)CC1	23µM*	-34%	18µM*	?	-18%	?
COc1ccc(/C=C2\N=C(SC)SC2=O)cc1OC	-7%	1%	i	4%	-3%	-2%
CCOc1cc(N2CCOCC2)c(OCC)cc1NC(=O)c1ccc(OCc2c(C)noc2C)c(OC)c1	10µM*	-14%	i	15µM*	-18%	-21%
S=C(Nc1ccc2nc(-c3ccccn3)c(-c3ccccn3)nc2c1)N1CCCCC1	-21%	-3%	i	-25%	16%	11%
